# KB-V1 MDR tox: kills drug-selected multidrug resistant KB-V1 cells; AID 1347076; KB-V1 MDR cells viability, CellTiter-Glo, 72 h; 400,000 tested, 3.4% active; Potency, µM (doses to about 46.1 µM), most hits filed as cytotoxic; also: % is scaled to controls: 0 for no effect and ±100 for the full control effect; nearly all actives have a fitted effect of over 60% in size
#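 Compound-treated KB-V1 multidrug-resistant cells, 72 h, 37 degrees C; viability by CellTiter-Glo. Fitted qHTS curves give the values.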
# 12-LOX inh: blocks human arachidonate 12S-lipoxygenase; P18054; purified 12hLO, xylenol orange hydroperoxide absorbance; Potency, µM (series often up to 108 µM), for the others: top-dose activity change, negative = inhibition, most hits filed as inhibitors; 580,000 tested, 1.1% active; also: % is scaled to controls: 0 for no effect and ±100 for the full control effect
# Target sequence (P18054 whole entry, looked up): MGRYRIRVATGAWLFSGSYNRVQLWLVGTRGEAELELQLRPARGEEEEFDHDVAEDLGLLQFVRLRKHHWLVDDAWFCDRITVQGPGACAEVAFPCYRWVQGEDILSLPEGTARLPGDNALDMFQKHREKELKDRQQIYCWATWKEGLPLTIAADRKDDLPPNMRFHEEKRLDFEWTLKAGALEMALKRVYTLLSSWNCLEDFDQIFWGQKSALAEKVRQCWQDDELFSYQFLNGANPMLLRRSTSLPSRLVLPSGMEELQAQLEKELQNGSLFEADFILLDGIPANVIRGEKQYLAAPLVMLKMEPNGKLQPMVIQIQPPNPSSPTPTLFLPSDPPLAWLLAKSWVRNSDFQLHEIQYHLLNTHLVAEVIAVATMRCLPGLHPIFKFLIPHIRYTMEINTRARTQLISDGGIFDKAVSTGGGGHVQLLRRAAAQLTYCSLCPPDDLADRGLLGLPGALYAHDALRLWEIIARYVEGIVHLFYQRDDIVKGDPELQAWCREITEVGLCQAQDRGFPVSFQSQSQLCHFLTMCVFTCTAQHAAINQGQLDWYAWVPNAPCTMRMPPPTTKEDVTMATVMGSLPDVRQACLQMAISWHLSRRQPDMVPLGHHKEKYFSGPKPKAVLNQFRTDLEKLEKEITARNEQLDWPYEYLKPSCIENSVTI
#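 Hydroperoxide product was detected by ferrous iron/xylenol orange as the 573 to 405 nm absorbance ratio. Arachidonic acid at 40 uM (final) was turned over for 30 min at room temperature by 150 nM human 12hLO, pH 7.0 Hepes buffer, after 15 min compound preincubation.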
# KB-3-1 tox: kills parental KB-3-1 adenocarcinoma cells. KB-3-1 viability, CellTiter-Glo ATP luminescence, 72 h. Potency, µM (highest dose often 46.1 µM), usual class: cytotoxic. 400,000 tested, 1.4% active; also: % is scaled to controls: 0 for no effect and ±100 for the full control effect; nearly all actives have a fitted effect of over 60% in size
#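 Multi-concentration cytotoxicity screen in KB-3-1 cells grown in DMEM lacking phenol red with 10% FBS. After 72 h at 37 °C with compound, ATP-dependent luminescence was recorded.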
# MCF10A rereplic: induces DNA re-replication in MCF 10a normal breast cells. MCF 10A DNA re-replication, Hoechst nuclear intensity, 48 h. Potency, µM (titrated, usually from 46.1 µM), for inactives: at the top dose activity, positive = re-replication, hits mostly activators. 350,000 tested, 2.9% active; also: % of control where 0% means no effect; nearly all actives have a fitted effect of over 50% in size
# PINK1 expr mod: modulators of PINK1 expression; Potency, µM (doses to about 76.6 µM), for inactives: at the top dose activation (PINK1 increase), most hits filed as activators; PINK1 immunofluorescence, high-content cytometry, 24 h; AID 624263; 410,000 tested, 0.2% active; active = well fitted activation curve with a large enough effect; inconclusive = small, poorly fitted or top-dose-only effect; cell line not stated here; also: % of control where 0% means no effect; nearly all actives have a fitted effect of over 65% in size
#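 A stable cell line was treated with compounds at 5 concentrations for 24 hours, with CCCP as control. PINK1 levels and mitochondrial localization were measured by immunofluorescence with mitochondrial, cell and nuclear markers after fixation, read by laser-scanning cytometry.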
# SW480 rereplic: induces DNA re-replication in SW480 colon adenocarcinoma cells. Potency, µM (titrated, usually from 46.1 µM), for inactives: top-dose re-replication activation, usual class: activators. SW480 DNA re-replication, Hoechst DNA content imaging, 48 h. AID 624297. 340,000 tested, 1.8% active; also: % of control where 0% means no effect; nearly all actives have a fitted effect of over 55% in size
#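 Treated cells incubate 48 hr (37 C, 5% CO2), are stained 40 min with Hoechst, and nuclear fluorescence is enumerated; a rise in nuclei with high DNA signal marks re-replication.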
# Starred values were filed as active, the others as inactive; i = inactive; ? = inconclusive; nt = no result shown; ! = repeats disagree; [ ] = another dose, or the depositor's remark. Most compounds without a hit are left out; they make up all but 5.8% or so of the library. Unless noted, calls follow the shape of the dose curve; as a rule, active = well fitted curve in the direction sought with a large enough effect; inconclusive = small, poorly fitted or top-dose-only effect, or another doubt; inactive = no such curve, though single readings can be large; an effect the other way counts as inactive or inconclusive. Potency is read from the fitted curve at half-maximal effect.
SMILES,KB-V1 MDR tox,12-LOX inh,KB-3-1 tox,MCF10A rereplic,PINK1 expr mod,SW480 rereplic
O=C(NCCc1ccc(Cl)cc1)c1nc(-c2cccc(C(F)(F)F)c2)c2cnccn12,nt,26%,nt,nt,nt,nt
Cn1c(CS(=O)Cc2c(Cl)cccc2Cl)nnc1SCc1ccc(Cl)cc1 (stereo unspecified),5.2µM*,22%,i,19%,-5%[38.3 µM],-3%
CN(C)/C=C(\C#N)S(=O)(=O)C(C)(C)C,i,14%,i,5.2µM*,-2%,18%
CCOC(=O)c1c(NC(=O)C(NCCN(C)C)c2ccccc2)sc2c1CCCC2 (stereo unspecified),i,?,?,18µM*,2%,?
Cc1nc(-c2ccccc2)sc1C(=O)Nc1ccc(C(C)C)cc1,nt,15%,nt,nt,nt,nt
CCOc1ccccc1NC(=O)CCSc1nc2n[nH]c(C)c2c(=N)n1-c1ccccc1Cl,?,15%,i,13µM*,7%[38.3 µM],?
COc1ccc(Cn2c(=O)cc(N)n(-c3ccccc3C)c2=O)cc1,i,165%,?,?,3%,15µM*
Fc1cccc(F)c1/C=N/Nc1ccccn1,i,i,i,?,2%,27%
O=C1CC(c2cc(Br)ccc2F)c2cc3c(cc2N1)CCC3 (stereo unspecified),?,5%,1.6µM*,1.5µM*,7%[38.3 µM],1.2µM*
N#Cc1ccc(/C=N/Nc2ccc(S(N)(=O)=O)cc2[N+](=O)[O-])cc1,nt,-7%,nt,nt,nt,nt
COc1ccc2c(c1OC)OCC(c1ccc(OC)c(OC)c1OC)C2 (stereo unspecified),nt,nt,nt,nt,0%,nt
CN1CC=C2C(C#N)=C(N)C(C#N)(C#N)C(Cc3ccccc3)C2C1 (stereo unspecified),i,0%,i,1%,18µM*,-2%
CCOc1ccc(C(=O)N(c2ccc(C)cc2)C2C=CS(=O)(=O)C2)cc1 (stereo unspecified),nt,1%,nt,nt,nt,nt
Cc1ccc(S(=O)(=O)Oc2ccc3oc(=O)c(-c4ccccc4)c(C)c3c2)cc1,nt,4%,nt,nt,nt,nt
Cc1ccc(S(=O)(=O)Nc2cccc(-c3cn4ccsc4n3)c2)cc1,23µM*,?,?,13µM*,6%,?
COc1ccc(CNC(=O)c2ccc3ccccc3n2)cc1OC,7.3µM*,-20%,?,8%,4%,-10%
CCCCCCn1c(SCC(C)C)nc2c1c(=O)[nH]c(=O)n2C,10µM*,22%,?,0%,5%,0%
CC1(C)CC(=O)C=C(NCc2cccc(C(F)(F)F)c2)C1,?,78%,i,-5%,2%,9.2µM*
CCOc1ccc(S(=O)(=O)[C@H]2CS(=O)(=O)C[C@@H]2N2CCC3(CC2)OCCO3)cc1,nt,-36%,nt,nt,nt,nt
C/C(=N\NC(=O)c1cccnc1)c1cc(C)oc1C,i,13%,i,7%,0%,21µM*
CCCCNC(=O)N1CCC(C(=O)O)CC1,nt,-1%,nt,nt,nt,nt
Cc1ccc(-c2ccc(/C=N\NC(=O)c3cc4c(ccc5ccccc54)o3)o2)cc1[N+](=O)[O-],?,483%,?,7.3µM*,6%,12%
CCCCn1c(=O)nc2n(-c3ccc(Cl)cc3)c3ccccc3cc-2c1=O,8.2µM*,-2%,i,-5%,?,-4%
Cc1cccc2cc(CN(Cc3nnnn3C3CCCCC3)C3CCCC3)c3nnnn3c12,21µM*,0%,?,17%,3%,0%
COc1ccc(-c2nnc(NC(=O)c3ccc([N+](=O)[O-])o3)o2)c(OC)c1,?,433%,i,8.2µM*,4%,16µM*
SMILES,KB-V1 MDR tox,12-LOX inh,KB-3-1 tox,MCF10A rereplic,PINK1 expr mod,SW480 rereplic
Cc1nn(CC(=O)Nc2ccc(Cl)c(S(=O)(=O)N(C)C)c2)c(C)c1[N+](=O)[O-],21µM*,-17%,i,?,5%,2%
CN(Cc1ccccc1F)C(=O)COC(=O)CCN=C1NS(=O)(=O)c2ccccc21,nt,-2%,nt,nt,nt,nt
CCCS(=O)(=O)c1nc(S(=O)(=O)c2ccc(C)cc2)c(N2CCN(C)CC2)s1,i,10%,i,-2%,-1%,33%
O=C(O)c1cccc(-c2ccc(/C=N/Nc3ccc([N+](=O)[O-])cc3)o2)c1,i,?,i,18µM*,-1%,?
CC1COc2ccccc2N1S(=O)(=O)c1ccc(Cl)cc1 (stereo unspecified),i,3%,i,21µM*,?,?
Cn1nnc(-c2ccc(OCc3ccccc3F)cc2)n1,i,0%,i,0%,5%,-7%
CCn1ncc(C2=NOC(C(=O)Nc3cccc(C(C)=O)c3)C2)c1C (stereo unspecified),18µM*,-1%,?,-3%,0%[38.3 µM],-10%
CNC(=O)c1ccc(Nc2cc(Nc3ccccc3S(=O)(=O)C(C)C)c3cc[nH]c3n2)nc1,nt,0.97µM*,nt,nt,nt,nt
CC(NCc1cccc(C#N)c1)c1ccc(Cl)cc1Cl (stereo unspecified),nt,-17%,nt,nt,nt,nt
COc1ccc(-n2nnnc2SCC(=O)Nc2ccc3c(c2)OCCO3)cc1OC,9.2µM*,-13%[57.4 µM],?,15%,3%,5%
O=Cc1cccc(N2CCN(C(=O)c3ccncc3)CC2=O)c1,nt,2%[6.33 µM],nt,nt,nt,nt
O=C(c1nnn2c1COC(c1ccc(Cl)cc1)C2)N1CCN(C(=O)c2c(F)cccc2F)CC1 (stereo unspecified),nt,42%,nt,nt,nt,nt
CC1CCN(c2nc(/C=C/c3ccccc3)nc3ccccc23)CC1,?,-4%,i,21µM*,?,1%
COc1ccccc1C1CC(c2ccc(Br)cc2)=NN1C(=O)c1cccnc1 (stereo unspecified),?,-12%,?,?,12%,?
COC(=O)C1=C(C)N(c2cccc(C)c2)C(=S)NC1c1ccc(-n2ccnc2)cc1 (stereo unspecified),nt,40µM*,nt,nt,nt,nt
CCCN(CCC)Cc1cc(=O)oc2cc(OC)c(Cl)cc12,i,32µM*,i,nt,3%,nt
COCCn1c(-c2ccc(-c3ccccc3Cl)o2)nc2c1c(=O)[nH]c(=O)n2CC(C)C,i,2%,i,12µM*,4%,?
CN(CC(=O)Nc1ccc2c(c1)OCO2)Cc1cccs1,nt,-7%,nt,nt,nt,nt
CCN(CC)c1nc2ccccc2nc1C(=O)Nc1c(C)cccc1C,nt,16%,nt,nt,nt,nt
Cc1nc2sc3c(c2c2nc(C(=O)NCCN(C)C)nn12)CCC3,nt,6%,nt,nt,nt,nt
Cc1ccc(Cl)cc1N1CCN(CCCNC(=O)C2COc3ccccc3C2)CC1 (stereo unspecified),i,2%,21µM*,nt,0%,nt

# Source: PubChem BioAssay (National Center for Advancing Translational Sciences (NCATS))
